Experimental data from the supplement of paper PMC11732987, “Enantioselective OTUD7B fragment discovery through chemoproteomics screening and high-throughput optimisation” (Communications Chemistry, 2025).

Assays:
Experiment in all cases: log2 ratio of Biotin-Ahx-Ub-VS probe labelling (fragment/DMSO); higher = less target engagement (more negative = stronger competition), active = hit call of the paper (q ≤ 0.05, log2 ratio ≤ -1)
Conditions in all cases: compound concentration: 200 uM; treatment time: 3 h
OTUD6B = biological target: T1, OTUD6B (UniProt Q8N6M0)
T1 sequence (whole entry): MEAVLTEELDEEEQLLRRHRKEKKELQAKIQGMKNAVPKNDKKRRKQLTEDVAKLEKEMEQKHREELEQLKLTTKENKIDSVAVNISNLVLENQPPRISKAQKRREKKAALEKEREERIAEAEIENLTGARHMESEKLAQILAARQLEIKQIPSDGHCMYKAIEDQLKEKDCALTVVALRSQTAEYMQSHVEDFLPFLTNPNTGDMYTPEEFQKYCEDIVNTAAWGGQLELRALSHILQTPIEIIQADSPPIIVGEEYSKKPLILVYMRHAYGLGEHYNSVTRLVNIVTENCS
How it was run: (§1)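 HEK293T lysate, 495 µg per sample in Tris/CHAPS/IGEPAL buffer with protease inhibitors, was treated in triplicate with fragment at 200 µM or vehicle for 3 h and then with Biotin-Ahx-Ub-VS at 0.5 µM final for 1 h. Labelled DUBs were NeutrAvidin-enriched, digested with LysC and trypsin, and run by diaPASEF LC-MS/MS. Spectronaut label-free quantities were global-median-normalised, and values are average log2 fragment/vehicle ratios by unpaired t-test on proteins with ≥2 unique peptides.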

OTUD7B = biological target: T2, OTUD7B (UniProt Q6GQQ9)
T2 sequence (whole entry): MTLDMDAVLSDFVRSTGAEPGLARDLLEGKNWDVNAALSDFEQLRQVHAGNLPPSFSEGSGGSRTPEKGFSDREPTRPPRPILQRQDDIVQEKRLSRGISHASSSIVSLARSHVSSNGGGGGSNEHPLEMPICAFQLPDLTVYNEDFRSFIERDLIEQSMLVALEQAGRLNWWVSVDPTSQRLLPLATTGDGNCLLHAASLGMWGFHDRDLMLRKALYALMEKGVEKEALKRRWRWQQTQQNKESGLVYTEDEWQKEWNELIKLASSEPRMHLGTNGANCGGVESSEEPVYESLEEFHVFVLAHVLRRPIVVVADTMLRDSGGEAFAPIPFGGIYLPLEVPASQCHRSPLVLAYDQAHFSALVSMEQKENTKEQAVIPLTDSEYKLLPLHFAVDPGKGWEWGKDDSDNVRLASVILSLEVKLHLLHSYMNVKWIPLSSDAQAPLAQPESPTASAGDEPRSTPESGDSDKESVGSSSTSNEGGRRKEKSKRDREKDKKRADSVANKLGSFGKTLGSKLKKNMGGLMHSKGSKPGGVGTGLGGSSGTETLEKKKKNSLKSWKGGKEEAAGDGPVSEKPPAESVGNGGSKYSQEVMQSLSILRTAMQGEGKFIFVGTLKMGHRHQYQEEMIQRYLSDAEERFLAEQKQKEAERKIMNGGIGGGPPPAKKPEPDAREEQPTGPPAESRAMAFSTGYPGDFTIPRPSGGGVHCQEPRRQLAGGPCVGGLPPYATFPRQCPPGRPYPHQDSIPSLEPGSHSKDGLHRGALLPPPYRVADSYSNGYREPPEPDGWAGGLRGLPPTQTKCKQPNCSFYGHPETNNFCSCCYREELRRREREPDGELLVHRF
How it was run: as §1

PRPF8 = PRPF8 (UniProt Q6P2Q9)
How it was run: as §1

PSMD7 = biological target: T3, PSMD7 (UniProt P51665)
T3 sequence (whole entry): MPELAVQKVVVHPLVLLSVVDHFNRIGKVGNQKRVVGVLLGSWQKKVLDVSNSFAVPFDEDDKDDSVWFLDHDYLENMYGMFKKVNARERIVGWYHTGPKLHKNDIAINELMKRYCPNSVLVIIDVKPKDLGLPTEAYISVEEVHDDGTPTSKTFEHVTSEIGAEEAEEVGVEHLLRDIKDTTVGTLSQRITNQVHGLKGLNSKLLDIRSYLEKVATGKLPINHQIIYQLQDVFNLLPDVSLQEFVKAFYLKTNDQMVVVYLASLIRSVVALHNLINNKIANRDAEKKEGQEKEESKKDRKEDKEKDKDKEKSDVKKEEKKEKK
How it was run: as §1

UCHL1 = UCHL1 (UniProt P09936)
UCHL1, sequence (P09936 whole entry, looked up): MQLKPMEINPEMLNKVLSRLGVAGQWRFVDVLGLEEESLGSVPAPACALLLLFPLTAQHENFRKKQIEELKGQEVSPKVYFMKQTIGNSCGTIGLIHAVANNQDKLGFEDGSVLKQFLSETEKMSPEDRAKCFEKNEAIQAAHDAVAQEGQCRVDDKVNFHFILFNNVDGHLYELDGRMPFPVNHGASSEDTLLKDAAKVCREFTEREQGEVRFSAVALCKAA
How it was run: as §1

UCHL3 = biological target: T4, UCHL3 (UniProt P15374)
T4 sequence (whole entry): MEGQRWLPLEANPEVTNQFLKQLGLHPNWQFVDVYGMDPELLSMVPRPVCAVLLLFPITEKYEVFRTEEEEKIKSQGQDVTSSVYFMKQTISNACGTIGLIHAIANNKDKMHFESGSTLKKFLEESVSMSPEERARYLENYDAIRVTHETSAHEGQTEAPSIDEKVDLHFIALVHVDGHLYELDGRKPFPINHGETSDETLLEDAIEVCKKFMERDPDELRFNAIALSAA
How it was run: as §1

UCHL5 = biological target: T5, UCHL5 (UniProt Q9Y5K5)
T5 sequence (whole entry): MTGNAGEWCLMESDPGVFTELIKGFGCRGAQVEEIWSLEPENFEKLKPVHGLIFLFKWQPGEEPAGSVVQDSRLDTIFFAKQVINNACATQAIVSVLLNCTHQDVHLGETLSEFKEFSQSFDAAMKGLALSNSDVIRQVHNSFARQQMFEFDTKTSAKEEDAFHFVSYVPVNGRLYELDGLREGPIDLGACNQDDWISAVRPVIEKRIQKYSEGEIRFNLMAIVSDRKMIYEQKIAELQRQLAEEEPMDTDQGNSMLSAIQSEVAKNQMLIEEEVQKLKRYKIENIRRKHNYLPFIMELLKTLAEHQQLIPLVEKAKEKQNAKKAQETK
How it was run: as §1

USP10 = USP10 (UniProt Q14694)
USP10, sequence (Q14694 whole entry): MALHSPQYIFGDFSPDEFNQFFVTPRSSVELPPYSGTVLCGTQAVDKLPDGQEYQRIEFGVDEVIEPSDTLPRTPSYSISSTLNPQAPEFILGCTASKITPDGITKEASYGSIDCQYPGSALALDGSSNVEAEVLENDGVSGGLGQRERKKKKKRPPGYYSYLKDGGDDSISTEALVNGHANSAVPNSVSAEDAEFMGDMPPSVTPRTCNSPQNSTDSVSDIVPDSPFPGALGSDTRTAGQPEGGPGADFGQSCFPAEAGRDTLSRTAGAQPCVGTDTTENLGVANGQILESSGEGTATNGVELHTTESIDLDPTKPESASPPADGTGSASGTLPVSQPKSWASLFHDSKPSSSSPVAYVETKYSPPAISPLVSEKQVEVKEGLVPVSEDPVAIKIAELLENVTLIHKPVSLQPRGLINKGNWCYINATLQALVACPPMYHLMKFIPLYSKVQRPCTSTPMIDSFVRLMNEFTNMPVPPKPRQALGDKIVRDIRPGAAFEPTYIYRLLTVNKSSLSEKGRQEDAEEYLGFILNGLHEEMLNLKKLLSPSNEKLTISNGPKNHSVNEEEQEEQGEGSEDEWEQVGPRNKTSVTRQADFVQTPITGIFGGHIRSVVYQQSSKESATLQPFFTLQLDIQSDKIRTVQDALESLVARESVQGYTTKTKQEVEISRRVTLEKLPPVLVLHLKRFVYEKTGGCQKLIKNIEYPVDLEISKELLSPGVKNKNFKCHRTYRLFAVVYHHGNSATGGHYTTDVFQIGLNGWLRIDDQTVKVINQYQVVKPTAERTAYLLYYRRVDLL
How it was run: as §1

USP15 = biological target: T6, USP15 (UniProt Q9Y4E8)
T6 sequence (whole entry): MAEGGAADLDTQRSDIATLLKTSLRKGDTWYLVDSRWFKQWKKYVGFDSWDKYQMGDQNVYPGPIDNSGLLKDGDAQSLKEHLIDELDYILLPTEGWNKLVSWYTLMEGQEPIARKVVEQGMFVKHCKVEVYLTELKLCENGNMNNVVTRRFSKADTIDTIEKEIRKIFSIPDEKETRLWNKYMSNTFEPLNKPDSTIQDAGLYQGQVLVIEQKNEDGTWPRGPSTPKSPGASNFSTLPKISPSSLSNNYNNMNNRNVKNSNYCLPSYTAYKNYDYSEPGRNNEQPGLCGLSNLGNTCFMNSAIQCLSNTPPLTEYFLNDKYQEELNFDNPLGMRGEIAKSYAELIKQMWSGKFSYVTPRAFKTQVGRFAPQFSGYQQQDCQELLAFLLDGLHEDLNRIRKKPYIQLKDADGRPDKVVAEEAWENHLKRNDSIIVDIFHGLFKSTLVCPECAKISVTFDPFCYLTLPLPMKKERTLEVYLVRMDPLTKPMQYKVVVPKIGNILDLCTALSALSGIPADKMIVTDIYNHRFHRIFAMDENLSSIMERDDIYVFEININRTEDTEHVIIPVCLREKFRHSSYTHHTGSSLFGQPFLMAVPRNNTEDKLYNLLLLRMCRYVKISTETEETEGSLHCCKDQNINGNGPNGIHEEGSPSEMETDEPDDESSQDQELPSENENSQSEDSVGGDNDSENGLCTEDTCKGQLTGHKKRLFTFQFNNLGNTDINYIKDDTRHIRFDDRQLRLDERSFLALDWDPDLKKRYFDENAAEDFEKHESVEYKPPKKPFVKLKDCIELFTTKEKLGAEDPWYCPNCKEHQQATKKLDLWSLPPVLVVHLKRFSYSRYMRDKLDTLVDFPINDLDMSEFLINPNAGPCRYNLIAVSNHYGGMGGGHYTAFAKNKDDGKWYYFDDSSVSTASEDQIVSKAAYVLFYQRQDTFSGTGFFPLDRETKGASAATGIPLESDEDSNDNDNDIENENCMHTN
How it was run: as §1

USP16 = USP16 (UniProt Q9Y5T5)
USP16, sequence (Q9Y5T5 whole entry, looked up): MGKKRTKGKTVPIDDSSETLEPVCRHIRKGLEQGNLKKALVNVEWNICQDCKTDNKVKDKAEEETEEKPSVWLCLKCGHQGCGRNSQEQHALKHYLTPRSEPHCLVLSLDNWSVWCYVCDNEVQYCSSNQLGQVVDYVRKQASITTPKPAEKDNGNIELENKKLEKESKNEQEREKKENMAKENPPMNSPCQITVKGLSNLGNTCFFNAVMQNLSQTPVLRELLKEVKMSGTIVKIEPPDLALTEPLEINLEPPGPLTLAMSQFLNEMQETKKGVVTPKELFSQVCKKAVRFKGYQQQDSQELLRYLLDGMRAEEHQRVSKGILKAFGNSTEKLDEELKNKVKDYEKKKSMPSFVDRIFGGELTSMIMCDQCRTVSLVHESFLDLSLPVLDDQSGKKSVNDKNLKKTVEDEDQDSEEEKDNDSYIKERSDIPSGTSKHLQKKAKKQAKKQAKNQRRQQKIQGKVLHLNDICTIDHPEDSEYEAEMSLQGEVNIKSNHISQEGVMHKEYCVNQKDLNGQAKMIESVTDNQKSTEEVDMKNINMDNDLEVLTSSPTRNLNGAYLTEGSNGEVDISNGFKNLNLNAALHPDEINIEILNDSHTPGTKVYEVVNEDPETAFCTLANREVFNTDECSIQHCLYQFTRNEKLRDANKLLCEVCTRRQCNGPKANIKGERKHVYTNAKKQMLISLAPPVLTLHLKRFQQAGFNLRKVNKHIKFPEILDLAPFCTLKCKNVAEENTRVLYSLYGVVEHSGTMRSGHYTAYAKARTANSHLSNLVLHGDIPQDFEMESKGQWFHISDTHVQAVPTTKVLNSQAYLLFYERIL
How it was run: as §1

Measured: log2 ratio of Biotin-Ahx-Ub-VS probe labelling

CNC(=O)Cn1cc(NC(=O)CCl)cn1
active: UCHL1 -1.59
inactive: OTUD6B -0.476 | OTUD7B -0.454 | PRPF8 1e-05 | PSMD7 -0.0882 | UCHL3 0.189 | UCHL5 -0.399 | USP10 -0.209 | USP15 -0.375 | USP16 -0.148
